NOD2-RIPK2 inh – blocks binding of human NOD2 to RIPK2. CHO BLA complementation NOD2-RIPK2, CCF4 ratio. inhibition, % at 4.98 µM. hit rate 0.38% among 360,000; in the data active = inhibition above about 21%
TLR4 MyD88 comp – TLR4-MyD88 interaction inhibition in cells | O00206+Q99836 | HeLa CL3-4 TLR4/MyD88 BLA complementation, FRET ratio | inhibition, % at 8.4 µM | hit rate 0.18% among 200,000; in the data active = inhibition above about 25%
Rtt109 HAT inh – inhibitors of Candida albicans Rtt109/Vps75 histone acetyltransferase | inhibition, % at 34.9 µM | hit rate 0.16% among 330,000 | Q5AAJ8 | purified Rtt109/Vps75, ThioGlo CoA-SH fluorescence, 4 h;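 active = inhibition of at least 50% in every replicate; inconclusive = best replicate reaches 50% inhibition but some replicates fall short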
LANA-H2B inh – blocks KSHV LANA binding to histone H2A/H2B; AID 2629; inhibition, % (test concentration not listed); Q9QR71; cell-free LANA-H2A/H2B peptide, fluorescence polarization; hit rate 0.6% among 320,000; in the data active = inhibition mostly above about 10%, no sharp cut-off; inactive = mostly below about 6.7%
HTR2A ag – activates the mouse 5-HT2A serotonin receptor; CHO-K1 mHTR2A beta-arrestin complementation, luminescence; percent of 30 µM serotonin response; P35363; hit rate 0.66% among 360,000; activation, % at 7.6 µM; AID 624169;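 active = activation above a run cutoff, the mean activation of all tested compounds plus 3 SD, cut at about 14% in these data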
TLR9-MyD88 inh – TLR9-MyD88 interaction inhibition. Q9NR96+Q99836. CHO BLA complementation TLR9-MyD88, CCF4 FRET ratio. inhibition, % at 4.98 µM. hit rate 0.21% among 340,000;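 active = inhibition above the mean over all tested compounds plus 3 SD, cut at about 21% in these data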
OPRM1 ag – activates human mu opioid receptor in HTR2A counterscreen; shares compounds with HTR2A ag; U2OS OPRM1 beta-arrestin PathHunter, luminescence; DMSO 0%, DAMGO 9.3 µM 100%; activation, % at 9.3 µM; hit rate 5.3% among 2,300; AID 624380;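 active = mean activation above the mean of DMSO-only wells plus 3 SD, cut at about 0.5% in these data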
Target sequence (P35372 whole entry, looked up): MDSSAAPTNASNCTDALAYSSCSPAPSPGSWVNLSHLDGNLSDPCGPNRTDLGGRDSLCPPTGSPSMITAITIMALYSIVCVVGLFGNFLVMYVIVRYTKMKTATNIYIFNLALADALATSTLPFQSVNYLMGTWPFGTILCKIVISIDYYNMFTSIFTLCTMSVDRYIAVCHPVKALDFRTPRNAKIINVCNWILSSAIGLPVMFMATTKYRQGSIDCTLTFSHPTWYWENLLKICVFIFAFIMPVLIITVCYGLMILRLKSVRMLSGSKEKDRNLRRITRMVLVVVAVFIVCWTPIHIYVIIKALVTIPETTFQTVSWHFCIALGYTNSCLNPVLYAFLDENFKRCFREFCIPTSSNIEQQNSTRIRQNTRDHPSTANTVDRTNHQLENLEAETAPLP
m5-HT2A ag conf – confirmation of mouse HTR2A serotonin receptor agonists; shares compounds with HTR2A ag; CHO-K1 PathHunter beta-arrestin recruitment, luminescence; DMSO 0%, 30 µM serotonin 100%; activation, % at 7.6 µM; hit rate 19% among 2,300; AID 624381;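 active = mean activation across triplicates above the hit threshold derived in the original primary screen, cut at about 15% in these data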
A number is an active result; – = inactive; ? = inconclusive; · = not tested or not shown; ! = not active in a repeat. The list is not random: actives were taken first. Their share in the collection is about 1.8%.

SMILES | NOD2-RIPK2 inh | TLR4 MyD88 comp | Rtt109 HAT inh | LANA-H2B inh | HTR2A ag | TLR9-MyD88 inh | OPRM1 ag | m5-HT2A ag conf
CC(C)OP(=O)(Oc1ccc(C(O)C(Cl)(Cl)Cl)cc1)OC(C)C (stereo not given) | – | · | – | – | – | – | · | ·
O=C(/C=C/c1ccc2c(c1)OCO2)c1c(O)n(CCC2=CCCCC2)c(=O)[nH]c1=O | – | – | – | – | – | – | · | ·
COc1cc(CC(C)N)c(OC)cc1I (stereo not given) | – | · | – | – | 70 | – | – | 39
CC(C)(C)c1cc(OC(=O)Cc2ccccc2)ccc1O | – | · | · | – | 15 | – | – | –
CC(N)Cc1c[nH]c2ccc(O)cc12 (stereo not given) | – | · | – | · | 49 | – | – | 32
N#CC12CNCC1CN=N2 (stereo not given) | – | · | – | 18 | 22 | – | – | –
O=C1C(=O)N(c2ccccc2)P(=O)(N(CCCl)CCCl)N1c1ccccc1 | – | · | – | · | – | – | · | ·
CC[C@H](C)[C@@H]1NC(=O)[C@@H](CC(C)C)NC(=O)[C@H](C(C)C)NC(=O)[C@H]2CSSC[C@H](NC1=O)C(=O)N2 | – | · | · | · | 57 | · | 1.7 | 41
CCc1ccc(C2=NN(CCC(=O)N3CCC4(CC3)OCCO4)C(=O)CC2)cc1 | – | – | – | – | – | – | · | ·
C=CCCC1(CC)C(=O)NC(=S)NC1=O | – | · | – | · | – | – | · | ·
Cc1cc(=O)oc2c(C)c(OCC(=O)N3CCC(C(=O)O)(c4ccccc4)CC3)ccc12 | – | · | – | – | – | – | · | ·
COc1ccc2[nH]cc(CCN)c2c1 | – | – | – | – | 52 | – | – | 28
CC(=O)Cc1c[nH]c2ccccc12 | · | · | · | – | · | · | · | ·
CC[C@@H]1C(=O)OC[C@@H]1Cc1cncn1C | – | – | – | – | 18! | – | – | –
C=C[C@@]12CN(C)[C@H]3[C@H]1[C@@]1(C(=O)Nc4ccccc41)C1CC2[C@@H]3CO1 | – | · | – | – | – | – | · | ·
CC(N)Cc1c[nH]c2ccc(OCc3cccs3)cc12 (stereo not given) | – | · | – | – | 22 | – | – | –
Cc1[nH]c2c(C(F)(F)F)cccc2c1CCN | – | – | – | – | 48 | – | – | 32
Cc1ccc(NC2=NCCCS2)c(C)c1C | – | – | – | · | 19 | – | – | 15
CCCCCCC(C)(C)c1ccc([C@@H]2C[C@H](O)CC[C@H]2CCCO)c(O)c1 | – | · | – | – | 29 | – | 0.8 | 23
CCC1CN1P(=S)(N1CC1CC)N1CC1CC (stereo not given) | – | · | – | · | – | – | · | ·
Cc1nc2cc(OC(=O)N(C)Cc3cccc(-c4ccncc4)c3)ccc2s1 | – | · | · | · | 20 | · | – | –
NC1CCc2cc(O)c(O)cc2C1 (stereo not given) | – | · | – | – | 58 | – | – | 153
CCCCn1c(=O)c(C(=O)NCc2ccco2)c(O)c2ccccc21 | – | – | – | – | – | – | · | ·
C=C1C(=O)[C@@]23C[C@H]4[C@@H]5[C@@]6(C)CCC[C@@]57[C@@H]2[C@@H](O)[C@@H]1C[C@H]3[C@H]7N4C6 | – | · | – | – | – | – | · | ·
C=CC(C)C(C(=O)c1ccccc1)N(C)C (stereo not given) | – | – | – | – | – | – | · | ·
SMILES | NOD2-RIPK2 inh | TLR4 MyD88 comp | Rtt109 HAT inh | LANA-H2B inh | HTR2A ag | TLR9-MyD88 inh | OPRM1 ag | m5-HT2A ag conf
O=C1C=CC(=O)C=C1 | – | · | – | · | 35 | – | 0.9 | –
Cn1c(O)c(C(=O)c2ccccc2)c(=O)n(C)c1=O | – | – | – | – | 18 | – | – | –
CCCCCSc1cc(OC)c(CCN)cc1OC | – | – | – | – | 30 | – | – | –
COc1ccc(CCNCc2cccn2C)cc1OC | – | · | – | – | 25 | – | – | –
C[C@]12CC[C@H](OS(=O)(=O)O)CC1=CC[C@@H]1[C@@H]2CC[C@]2(C)C(=O)CC[C@@H]12 | – | · | – | – | 15! | – | – | –
O=C(Cc1ccccc1)N1CCN(Cc2ccccc2Cl)CC1 | – | · | – | – | 22 | – | – | –
Nc1c(Cl)cc([N+](=O)[O-])cc1Cl | – | · | – | – | – | – | · | ·
COc1ccc(CNC(C)Cc2cccs2)cc1 (stereo not given) | – | – | – | – | – | – | · | ·
CCCN1CCc2cccc3c2[C@H]1Cc1ccc(O)c(O)c1-3 | – | · | – | – | 62 | – | 1.4 | 136
CNC(=O)NC(O)C(Cl)(Cl)Cl (stereo not given) | – | · | – | – | – | – | · | ·
CC(C)(O)/C=C/C(=O)C(C)(O)C1C(O)CC2(C)C3CC=C4C(C=C(O)C(=O)C4(C)C)C3(C)C(=O)CC12C (stereo not given) | – | · | – | · | 30 | – | – | –
COc1ccc(-n2nnnc2C(c2cc3ccccc3o2)N2CCC(n3c(=O)[nH]c4ccccc43)CC2)cc1 (stereo not given) | – | · | · | · | 16 | · | · | –
CCS(=O)(=O)Nc1cccc(C(=C2CCCCC2)c2cnc[nH]2)c1 | – | · | – | – | – | – | · | ·
CCN(C(=O)COC(=O)Cc1ccccc1)c1c(N)n(Cc2ccccc2)c(=O)[nH]c1=O | – | · | – | – | – | – | · | ·
C=C[C@H]1CN2CC[C@H]1C[C@@H]2[C@@H](O)c1ccnc2ccccc12 | – | · | – | – | – | – | · | ·
C[C@H](N)CN1CCc2ccc(Br)cc21 | – | · | – | – | 49 | – | – | 36
COc1ccc2c(c1O)-c1c(OC)c(OC)cc3c1[C@H](C2)N(C)CC3 | – | · | – | – | – | – | · | ·
CC(=O)N1CCC(N2CCCC(C(=O)c3cccc(Cl)c3)C2)CC1 (stereo not given) | – | – | – | – | 36 | – | – | 86
Brc1cccc(CNCCc2ccc3c(c2)OCO3)c1 | – | · | – | – | 21 | – | 1.4 | 21
C[C@]12CCC3[C@@H](CC[C@@H]4C[C@H](O)CC[C@]34C)[C@@H]1CCC2=O (stereo not given in full) | – | · | – | – | – | – | · | ·
CN1CCN(C(=O)Cc2ccccc2)CC1 | – | · | – | – | 20 | – | – | –
CC(=O)c1cccc(OCC(O)CN2CC=C(c3ccccc3)CC2)c1 (stereo not given) | – | – | – | – | 19 | – | – | 79
CCOP(=O)(OCC)C(O)c1ccc(Br)cc1 (stereo not given) | – | – | – | – | – | – | · | ·
O=S(=O)(c1cc(Cl)cc(Cl)c1)N1Cc2cc(-c3cccc(F)c3)ccc2-n2nncc2C1 | – | · | · | · | 14 | · | – | –

High-throughput results from PubChem.
